PubChem BioAssay (NCATS)
Several values for one entry are separate records, joined by “and”; a condition that tells them apart may be missing. Equal entries are not always repeated. Values without a mark were called inactive. Inconclusive results are not listed. A call without a number means that no potency is given here. Activity calls are given as the source filed them. Unless noted, the call rests on the fitted dose curve; in most records, active means well fitted curve in the direction sought with a large enough effect; inconclusive means small, poorly fitted or top-dose-only effect, or another doubt; inactive means no such curve, though single readings can be large; an effect the other way counts as inactive or inconclusive. Numbered stars: 1 amine (or outer) side, 2 acyl side, 3 side chain; on linkers, the order of the positions; unused ones are H or OH. Bridge positions count the residues as written; N and C are the ends. Square brackets hold non-standard residues; d marks the D form. Peptide text beside a SMILES is read from it. I, II: the chains in the order shown. Actinocin(9to1) = Cc1c2oc3c(C)ccc(C(=O)[*:1])c3nc-2c(C(=O)[*:2])c(N)c1=O; NMeV = CN[C@H](C(=O)O)C(C)C; Sar = CNCC(=O)O

Legend:
[1] = qHTS assay for small molecule agonists of the antioxidant response element (ARE) signaling pathway (AID 651741; active means well fitted activation curve with a large enough effect in the signal ratio; the % refers to the signal ratio; further: potency means the concentration at half of the fitted maximal effect)
Outline: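 Seeding 2,000 ARE-bla HepG2 cells per well preceded a 5 h incubation at 37 C/5% CO2 and a 16 h compound exposure at 37 C. Beta-lactamase reporter activity was then quantified by fluorescence after 2 h with LiveBLAzer B/G FRET substrate.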

[2] = qHTS assay for small molecule activators of the p53 signaling pathway (AID 651743; active means well fitted activation curve with a large enough effect in the signal ratio, not every such curve was filed as active; the % refers to the signal ratio; further: series mostly up to about 92 µM); settings: HCT-116 p53RE-bla, beta-lactamase FRET ratio, 16 h; activation: hits give high values
Outline: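 Screen for p53 pathway agonists uses stably transfected p53RE-bla HCT-116 cells, 4,000 per well, treated 16 h at 37 C with compounds in DMSO.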

[3] = qHTS assay for small molecule disruptors of the mitochondrial membrane potential - 1 hr assay (AID 651754; calls by dose curve; further: nearly all actives have a fitted effect of over 35% in size; further: potency means the concentration at half of the fitted maximal effect)
Outline: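 HepG2 cells, attached overnight at 37C, were exposed to compound or DMSO vehicle for 1 hr at 37C, 5% CO2, then stained with Mito-MPS dye for 30 min. Red aggregate versus green monomer fluorescence reports membrane potential.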

[4] = qHTS assay for small molecule disruptors of the mitochondrial membrane potential - 5 hr assay (AID 651755; calls by dose curve; further: nearly all actives have a fitted effect of over 40% in size; further: potency means the concentration at half of the fitted maximal effect)
Outline: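 HepG2, 2,000 cells/well, overnight attach; cpd or DMSO 5 hr, 37C/5% CO2; Mito-MPS 30 min 37C; fluor 490/535 + 540/590 nm.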

[5] = target: Tumor necrosis factor (Homo sapiens) (UniProt P01375); assay: qHTS assay to identify small molecules that stimulate Tumor Necrosis Factor-alpha (TNF-alpha) secretion (AID 651757; active means well fitted curve in the direction sought with a large enough effect in the signal ratio; the % refers to the signal ratio)
Chain of Tumor necrosis factor (Homo sapiens) (P01375 whole entry, looked up): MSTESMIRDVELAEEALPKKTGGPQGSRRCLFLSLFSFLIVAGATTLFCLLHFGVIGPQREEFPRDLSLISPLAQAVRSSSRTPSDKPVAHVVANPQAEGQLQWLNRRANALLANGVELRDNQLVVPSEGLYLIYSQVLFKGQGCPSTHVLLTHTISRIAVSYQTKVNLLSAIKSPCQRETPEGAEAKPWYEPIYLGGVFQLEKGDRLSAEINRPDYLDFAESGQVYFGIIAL
Outline: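 THP-1 cells were exposed to compounds for 17 hrs at 37 C, after which secreted TNF-alpha was measured by homogeneous HTRF (TR-FRET) using cryptate- and XL665-labeled anti-TNF-alpha antibodies, read after 3 hr at room temperature.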

[6] = qHTS assay for environmental chemicals that activate the Aryl hydrocarbon Receptor (AhR) signaling pathway (AID 651777); settings: 1A2-DRE human hepatoma cells, luciferase, 24 h; activation: hits give high values; further: nearly all actives have a fitted effect of over 15% in size
Outline: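 Human hepatoma 1A2-DRE cells, stably carrying a dioxin response element and CYP1A2 promoter driving luciferase, were exposed to compounds for 24 hr at 37 C and 5% CO2. Luciferase signal was then read after 30 min One-Glo at room temperature.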

[7] = target: Peroxisome proliferator-activated receptor alpha (Homo sapiens) (UniProt Q07869); assay: qHTS assay for small molecule agonists of the peroxisome proliferator-activated receptor alpha (PPARalpha) signaling pathway (AID 651778); settings: PathHunter PPARalpha complementation, chemiluminescence, 6 h; max response: hits give high values
Chain of Peroxisome proliferator-activated receptor alpha (Homo sapiens) (Q07869 whole entry, looked up): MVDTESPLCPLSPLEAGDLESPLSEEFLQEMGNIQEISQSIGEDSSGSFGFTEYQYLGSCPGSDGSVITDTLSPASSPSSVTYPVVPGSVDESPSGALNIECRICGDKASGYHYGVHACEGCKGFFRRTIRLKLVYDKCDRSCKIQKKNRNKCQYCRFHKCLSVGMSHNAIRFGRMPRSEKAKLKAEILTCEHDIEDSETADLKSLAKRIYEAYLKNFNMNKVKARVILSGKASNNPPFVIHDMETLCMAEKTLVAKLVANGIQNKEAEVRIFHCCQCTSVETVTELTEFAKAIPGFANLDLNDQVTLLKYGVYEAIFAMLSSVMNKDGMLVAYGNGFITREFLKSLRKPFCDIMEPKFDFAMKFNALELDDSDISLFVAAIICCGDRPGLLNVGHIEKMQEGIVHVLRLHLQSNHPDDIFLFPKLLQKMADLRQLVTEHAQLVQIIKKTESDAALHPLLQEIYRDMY
Outline: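 Chemiluminescence from complemented enzyme reported PPARalpha activation in cells after 6 hr of compound treatment at 37 C. The detection reagent was incubated for 60 min at room temperature, and compounds were scored as agonists.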

[8] = qHTS assay for small molecule activators of the nuclear factor-kappa B (NF-kB) signaling pathway (AID 651749; active means well fitted activation curve with a large enough effect in the signal ratio; the % refers to the signal ratio; further: series mostly up to about 77 µM); settings: NF-kB-bla ME-180 cells, beta-lactamase FRET ratio, 16 h; hits give high values
Outline: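 Stably transfected ME-180 line; NF-kB response element upstream of beta-lactamase. Treatment: compound or DMSO, 16 hr. Detection: fluorescent FRET substrate.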

[9] = target: Nuclear receptor ROR-gamma (Homo sapiens) (UniProt P51449); assay: qHTS assay for small molecule antagonists of the retinoid-related orphan receptor gamma (ROR-gamma) signaling pathway (AID 651802); further: nearly all actives have a fitted effect of over 60% in size; further: potency means the concentration at half of the fitted maximal effect
Chain of Nuclear receptor ROR-gamma (Homo sapiens) (P51449 whole entry, looked up): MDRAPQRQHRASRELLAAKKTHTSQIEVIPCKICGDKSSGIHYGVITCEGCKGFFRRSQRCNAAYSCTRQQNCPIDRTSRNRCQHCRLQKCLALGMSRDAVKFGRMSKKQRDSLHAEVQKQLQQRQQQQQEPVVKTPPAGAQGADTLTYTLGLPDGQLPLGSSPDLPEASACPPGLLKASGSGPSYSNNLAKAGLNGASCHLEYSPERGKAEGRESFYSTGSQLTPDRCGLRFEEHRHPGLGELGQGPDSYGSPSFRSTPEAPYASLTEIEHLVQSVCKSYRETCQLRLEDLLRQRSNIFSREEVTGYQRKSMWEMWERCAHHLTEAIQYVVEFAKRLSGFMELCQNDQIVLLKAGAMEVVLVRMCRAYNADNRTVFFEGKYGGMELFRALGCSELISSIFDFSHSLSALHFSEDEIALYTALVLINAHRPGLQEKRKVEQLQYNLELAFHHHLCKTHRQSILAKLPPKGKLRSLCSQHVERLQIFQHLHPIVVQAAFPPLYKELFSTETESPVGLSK
Outline: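 CHO cells carrying TET-inducible ROR-gamma and an ROR response element–luciferase reporter were exposed to compound, then induced with doxycycline. After 16hr at 37C, luminescence was read; lower signal indicates antagonism.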

[10] = qHTS assay to identify small molecules that stimulate interleukin-8 (IL-8) secretion (AID 651758; active means well fitted activation curve with a large enough effect in the signal ratio; the % refers to the signal ratio)
Outline: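 Secreted IL-8 measured by TR-FRET sandwich (cryptate and XL665 antibodies) from THP-1 cells exposed to compound overnight (16 hrs, 37 C).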

[11] = target: Arylsulfatase A (Homo sapiens) (UniProt P15289); assay: qHTS screen for enhancers of Arylsulfatase A (ASA1): LOPAC Validation Assay (AID 720538); settings: outcome: dose series up to 57.5 µM
Chain of Arylsulfatase A (Homo sapiens) (P15289 whole entry, looked up): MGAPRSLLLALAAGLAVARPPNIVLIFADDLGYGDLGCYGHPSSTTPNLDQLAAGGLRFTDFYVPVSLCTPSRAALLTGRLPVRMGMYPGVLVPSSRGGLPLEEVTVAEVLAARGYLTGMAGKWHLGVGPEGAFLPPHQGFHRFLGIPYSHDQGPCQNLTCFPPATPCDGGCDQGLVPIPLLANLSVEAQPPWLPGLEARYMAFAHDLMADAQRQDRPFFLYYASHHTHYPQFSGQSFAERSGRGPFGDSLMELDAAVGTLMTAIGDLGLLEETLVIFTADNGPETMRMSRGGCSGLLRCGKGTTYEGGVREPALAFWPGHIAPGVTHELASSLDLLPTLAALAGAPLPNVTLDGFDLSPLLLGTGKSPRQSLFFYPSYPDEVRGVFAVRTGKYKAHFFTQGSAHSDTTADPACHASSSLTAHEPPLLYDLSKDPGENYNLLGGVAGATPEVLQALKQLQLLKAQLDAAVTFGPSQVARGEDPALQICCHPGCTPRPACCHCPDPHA
Outline: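 Cell-based enhancement test: residual ASA activity in SV40-transformed I179S patient fibroblasts is measured by pNCS turnover (0.5mM final, 14h, room temperature) following 48h compound incubation; higher fluorescence indicates activation.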

[12] = qHTS for compounds that reverse cellular toxicity of Amyloid beta (A-beta) peptide in yeast: LOPAC Validation Assay (AID 720559)
Outline: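 Here, A-beta-toxic yeast grow with test compounds at 30 C for 48 hr before optical density at 600 nm is recorded; data are normalized against DMSO and the FeCl3-clioquinol control.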

[13] = qHTS for Activators of Parkin Expression: LOPAC Validation Assay (NLuc Reporter) (AID 720572)
Outline: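 Parkin promoter-driven FLuc/NLuc neuronal reporter cells; 24 h plating, 7-pt dose response, 24 h at 37 C/5% CO2; FLuc then NanoLuc reagent, 10 min each, luminescence; DMSO/positive control normalized.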

[14] = qHTS for Activators of Parkin Expression: LOPAC Validation Assay (FLuc Reporter) (AID 720573)
Outline: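 Readout is FLuc luminescence from neuronal reporter cells (Parkin promoter, FLuc plus NLuc) after 24 h compound exposure in dose response. Values normalized to neutral DMSO and positive-control compounds.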

CCCCCCc1ccc(O)cc1O
Potency [1]: 66.8 µM (active) | activation [2]: 7.68% and 3.42% | Potency [3]: 37.6 µM (active) | Potency [4]: 37.6 µM (active) | outcome [5]: inactive | activation [6]: 1.13% and 0.133% | max response [7]: -0.464% and 3.82%

CC(=O)O[C@]1(C(C)=O)CC[C@H]2[C@@H]3C[C@H](C)C4=CC(=O)CC[C@]4(C)[C@H]3CC[C@@]21C
Potency [1]: 27.3 µM (active) | activation [2]: -2.08% and -7.09% | activation [8]: -2.22% and -5.39% | Potency [3]: inactive | outcome [5]: inactive | activation [6]: 0.858% and 1.58% | max response [7]: 0.549% and -0.24% | Potency [9]: 16.8 µM (active)

Cc1c2oc3c(C)ccc(C(=O)N[C@@H]4C(=O)N[C@H](C(C)C)C(=O)N5CCC[C@H]5C(=O)N(C)CC(=O)N(C)[C@@H](C(C)C)C(=O)O[C@@H]4C)c3nc-2c(C(=O)N[C@@H]2C(=O)N[C@H](C(C)C)C(=O)N3CCC[C@H]3C(=O)N(C)CC(=O)N(C)[C@@H](C(C)C)C(=O)O[C@@H]2C)c(N)c1=O (I: T[dV]P[Sar][NMeV] / II: T[dV]P[Sar][NMeV]; ester I:1-I:C, II:1-II:C; linker I:N-II:N via Actinocin(9to1))
activation [2]: -13% | Potency [3]: inactive | Potency [4]: inactive | outcome [5]: inactive | activation [6]: 1.62% and 1.67% | max response [7]: -5.12% and -0.626% | Potency [9]: 0.0266 µM (active)

Nc1ccc(C(=O)O)cc1
Potency [1]: inactive | activation [2]: -1.83% | activation [8]: 0.93% | outcome [5]: inactive | Potency [10]: inactive | activation [6]: -0.596% | max response [7]: 2.41% | Potency [9]: inactive

O=C(O)CCCCC(=O)O
Potency [1]: inactive | activation [2]: -1.12% | activation [8]: 1% | outcome [5]: inactive | Potency [10]: inactive | activation [6]: 0.177% | max response [7]: -5.15%

C[C@@H]1C(=O)NC2=Nc3cccc(Cl)c3CN21
outcome [11]: inactive | outcome [12]: inactive | outcome [13]: inactive | outcome [14]: inactive

C[N+]1(CCCCC[N+]2(C)CCCC2)CCCC1
outcome [11]: inactive | outcome [12]: inactive | outcome [13]: inactive | outcome [14]: inactive

CNCCC=C1c2ccccc2CCc2ccccc21
outcome [11]: inactive | outcome [12]: inactive | outcome [13]: inactive | outcome [14]: inactive

CNCCC(Oc1ccccc1C)c1ccccc1 (centres undefined)
outcome [11]: inactive | outcome [12]: inactive | outcome [13]: inactive | outcome [14]: inactive

Nc1cc(Cl)c(NC2=NCCN2)c(Cl)c1
outcome [11]: inactive | outcome [12]: inactive | outcome [13]: inactive | outcome [14]: inactive

Oc1ccc(Cl)cc1Sc1cc(Cl)ccc1O
outcome [5]: inactive | Potency [10]: inactive | activation [6]: 6.02% | max response [7]: 18%

CN1C2CCC1CC(OC(=O)c1c[nH]c3ccccc13)C2 (centres undefined)
outcome [11]: inactive | outcome [12]: inactive | outcome [13]: inactive | outcome [14]: inactive

CC(CCc1ccccc1)NCC(O)c1ccc(O)c(C(N)=O)c1 (centres undefined)
outcome [11]: inactive | outcome [12]: inactive | outcome [13]: inactive | outcome [14]: inactive

CC(C)C[C@H]1C(=O)N2CCC[C@H]2[C@]2(O)O[C@](NC(=O)[C@@H]3C=C4c5cccc6[nH]c(Br)c(c56)C[C@H]4N(C)C3)(C(C)C)C(=O)N12
outcome [11]: inactive | outcome [12]: inactive | outcome [13]: inactive | outcome [14]: inactive

O=C(O)c1cc2cc(Cc3cccnc3)ccc2o1
outcome [11]: inactive | outcome [12]: inactive | outcome [13]: inactive | outcome [14]: inactive

NC(=NCCCCCCN=C(N)/N=C(\N)Nc1ccc(Cl)cc1)/N=C(\N)Nc1ccc(Cl)cc1
outcome [5]: inactive | activation [6]: 2.77% and -7.14% and -8.81% | max response [7]: 3.51% and 6.34% and -1.99% | Potency [9]: 26.6 µM (active)

COc1cc(NS(C)(=O)=O)ccc1Nc1c2ccccc2nc2ccccc12
outcome [11]: inactive | outcome [12]: inactive | outcome [13]: inactive | outcome [14]: inactive

COc1cccc2c1C(=O)c1c(O)c3c(c(O)c1C2=O)C[C@@](O)(C(C)=O)C[C@@H]3O[C@H]1C[C@H](N)[C@H](O)[C@H](C)O1
Potency [3]: 6.68 µM (active) | Potency [4]: 5.96 µM (active) | max response [7]: -9.3% | Potency [9]: 18.8 µM (active)

N[C@H](CO)C(=O)O
outcome [11]: inactive | outcome [12]: inactive | outcome [13]: inactive | outcome [14]: inactive

CC1(C)CCC(NC(=O)[C@@H](N)CCC(=O)O)CC1
outcome [11]: inactive | outcome [12]: inactive | outcome [13]: inactive | outcome [14]: inactive

O=C1CCC(c2ccc(-n3ccnc3)cc2)=NN1
outcome [11]: inactive | outcome [12]: inactive | outcome [13]: inactive | outcome [14]: inactive

CCCC1O[C@@H]2C[C@H]3[C@@H]4CCC5=CC(=O)C=C[C@]5(C)[C@H]4[C@@H](O)C[C@]3(C)[C@]2(C(=O)CO)O1 (some centres undefined)
outcome [11]: inactive | outcome [12]: inactive | outcome [13]: inactive | outcome [14]: inactive

COC1=CC(=O)C[C@@H](C)[C@]12Oc1c(Cl)c(OC)cc(OC)c1C2=O
activation [8]: -1.44% | Potency [3]: inactive | Potency [4]: inactive | Potency [10]: inactive | activation [6]: 0.113% | max response [7]: 2.03%

CCCn1c(=O)[nH]c(=O)c2[nH]cnc21
outcome [11]: inactive; inhibitor; fitted 0.151 uM

CC[C@H](C)C(=O)O[C@H]1CCC=C2C=C[C@H](C)[C@H](CC[C@@H]3C[C@@H](O)CC(=O)O3)[C@H]21
outcome [11]: inactive | outcome [12]: inactive

COC(=O)[C@H]1[C@H]2C[C@H]3c4[nH]c5ccccc5c4CCN3C[C@H]2CC[C@@H]1O
outcome [11]: inactive | outcome [12]: inactive | outcome [13]: inactive | outcome [14]: inactive

CC(C)COC(=O)OCN1C(=O)CN(CCN2CC(=O)N(COC(=O)OCC(C)C)C(=O)C2)CC1=O
outcome [12]: inactive | outcome [13]: inactive | outcome [14]: inactive

N[C@@H](Cc1cnc[nH]1)C(=O)O
outcome [11]: inactive | outcome [12]: inactive | outcome [13]: inactive | outcome [14]: inactive

CCC(NC(C)C)C(O)c1ccc(O)c(O)c1 (centres undefined)
outcome [12]: inactive | outcome [13]: inactive | outcome [14]: inactive

C1CCc2nnnn2CC1
outcome [12]: inactive | outcome [13]: inactive | outcome [14]: inactive

CC(=O)O[C@H]1C[C@@H]2CC[C@@H]3[C@H](CC[C@@]4(C)[C@H]3C[C@H]([N+]3(C)CCCCC3)[C@@H]4OC(C)=O)[C@@]2(C)C[C@@H]1[N+]1(C)CCCCC1
outcome [12]: inactive | outcome [13]: inactive | outcome [14]: inactive
